Molecules are shown by their SMILES. About 17,000 (4.7%) of roughly 360,000 compounds were called active. About 5% were inconclusive and are not listed. This excerpt belongs to a sample that is enriched for actives. Unmarked numbers belong to inactive results. Rule as the data show it: active = activity change below about -50%; inconclusive = mostly about -30% to -49%; inactive = weaker than that.
% is scaled to controls: 0 for no effect and ±100 for the full control effect.

A short description of this experiment: qHTS for Inhibitors of Inflammasome Signaling: IL-1-beta AlphaLISA Primary Screen. Particulars: THP-1 LPS/ATP IL-1B secretion, 16 h; at 57.5 µM, stronger effect = lower value. In outline:
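THP-1 cells pretreated 1 hr with compounds (up to 57.5 uM final), then stimulated with LPS (250 ng/mL final) plus ATP (1.25 mM final); secreted IL-1B measured by AlphaLISA after 16 hr, decreased signal indicating inhibition.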
Background: qHTS replaces the single test concentration by a dilution series.
Consider `COc1ccc(C(=O)Nc2ccccc2C(=O)N2CCN(c3ccccc3)CC2)cc1`, for which the activity change was 0%.

Regarding `C#CCOCCOCCOCCNc1nc(N2CCN(C(=O)[C@H](C(C)C)n3cc(CCO)nn3)CC2)nc(N2CCN(C(=O)[C@H]([C@@H](C)CC)n3cc(CCCN=C(N)N)nn3)CC2)n1`, the activity change was -5.99%.

Consider `COc1ccc(OC(C)C(=O)Nc2cccnc2)cc1` (stereo not given), for which the activity change was -0.423%. Then `Cc1ccc(C(NC(=O)C2CCN(CCOc3ccc(Cl)cc3Cl)CC2)c2ccccn2)cc1` (stereo not given), with -68.4% (active); and `Cn1c(NC(=O)c2ccccc2)nc2ccccc21`, with 35.1%.

On to `CCOc1ccc(C(O)Cc2nc3ccccc3n2C)cc1` (stereo not given), for which the activity change was -16%. The result for `COc1ccc(CC(NC(C)=O)C(=O)NC2CCN(C(=O)c3ccc(Cl)cc3)CC2)cc1` (stereo not given) reads 23.6%. Regarding `C(#CCN1CCOCC1)CCCN1CCOCC1`, the activity change is 26%.

For the compound `CC(=O)Nc1ccc(S(=O)(=O)N2CCC(NC(=O)c3ccccc3)CC2)cc1`, the activity change is 7.08%. Then `CCOc1ccc(OCc2ccc(C(=O)Nc3cccc(C)n3)o2)cc1`, with -69% (active); and `CC(=O)NC(NC(=S)Nc1c(C)n(C)n(-c2ccccc2)c1=O)C(Cl)(Cl)Cl` (stereo not given), with 0%. The result for `CCOC(=O)CCCNC(=O)COC(=O)/C=C/c1ccc2c(c1)OCO2` reads -11.7%; that for `CNS(=O)(=O)c1ccc(NC(=O)Nc2ccc3c(c2)OCO3)cc1`, -52.3% (active); that for `CCOC(=O)C1CCCN(C(=O)c2ccc(C)c(F)c2)CC1` (stereo not given), 13%. Then `O=C(Cc1ccc([N+](=O)[O-])cc1)NCCc1ccc2c(c1)OCO2`, with 0%; and `O=C(CSCc1ccccc1)Nc1ccccc1`, with 0.36%. Turning to `Cc1ccc(S(=O)(=O)NCC(=O)N(CC(=O)NC(C)(C)C)Cc2cccs2)cc1`, the activity change was 14.4%. The result for `COc1ccccc1NC(=O)C(CC(=O)O)Cc1cc(C)cc(C)c1` (stereo not given) reads 14.1%; that for `Cc1noc(C)c1COC(=O)c1cc2ccccc2cc1O`, -1.49%; that for `CCOCCCN(C)C1CCN(C(=O)c2oc3ccccc3c2NC(=O)Cc2cccc([N+](=O)[O-])c2)CC1`, -15.5%. With `CC(C)(C)CC(C)(C)NCC(O)COCCOc1ccc(Br)cc1` (stereo not given), the activity change was -99.4% (active). Then `COc1cccc(CNS(=O)(=O)c2ccc3c(c2)N(C(C)=O)CCS3)c1`, with -9.03%; and `Clc1ccc2nc(-c3ccccc3)nc(C(Cl)Cl)c2c1`, with 42.9%.

Turning to `CCOc1cc(/C=C2\SC(N3CCCC(C)C3)=NC2=O)ccc1O` (stereo not given), the activity change is -57.3% (active). The result for `CC(C)C1N=C2c3ccccc3N=C(SCC(=O)c3ccc(O)c(O)c3)N2C1=O` (stereo not given) reads 41.9%; that for `CC1=C[C@H]2Cc3cc(C)cc(C)c3S(=O)(=O)[C@@H]2C=C1`, -1.95%; that for `COc1ccc(CCNS(=O)(=O)c2cccc([N+](=O)[O-])c2)cc1`, -12.5%. Regarding `C/C(COc1ccccc1)=N\NC(=O)c1nnn(-c2nonc2N)c1-c1ccc(C)cc1`, the activity change was -10.3%. Consider `COc1ccc(C(NC(=O)C2CCN(CCCc3ccccc3)CC2)c2cccs2)cc1` (stereo not given), for which the activity change is -24%. The result for `CC(C(=O)Nc1ccc(O)c(C(=O)O)c1)N1C(=O)/C(=C/c2cccs2)SC1=S` (stereo not given) reads 3.56%. For the compound `CC(C)n1c(-c2cccs2)nc2ccccc21`, the activity change was -1.34%. The result for `CC(C)(C)CC(=O)Nc1nc(C(N)Cc2ccc(C(F)(F)F)cc2)cs1` (stereo not given) reads -83.8% (active).

Regarding `COc1cccc(C(=O)Nc2ccc(N3CCN(C(=O)c4ccco4)CC3)cc2)c1`, the activity change was -73.8% (active). The result for `O=C(CN1C(=O)NC2(CCOc3ccccc32)C1=O)NCc1ccc(F)cc1` (stereo not given) reads -15.8%; that for `O=C(CSc1ccccc1)Nc1ccc(C(=O)Nc2cccc(O)c2)cc1`, 3.28%.

Take `O=C(COC(=O)COc1ccccc1F)Nc1cccc(S(=O)(=O)N2CCCCC2)c1`: the activity change was -4.52%. Turning to `CCCOC(=O)c1ccc(N2C(=O)c3ccccc3C2=O)cc1`, the activity change is 17.6%. The result for `Cc1cc2c(cc1C)NC1(C[C@H]3CCC(=O)N4CC[C@@H](C1)[C@@H]34)C(=NC(C)(C)CC(C)(C)C)N2` (stereo not given in full) reads 1.01%; that for `CC(C)(c1ccccc1)c1ccc(OCCN)cc1`, -93.8% (active). The result for `CCOC(=O)C1(CCOC)CCN(Cc2cc3ccccc3s2)CC1` reads -8.97%.

With `CCC1CCCCN1C(=O)CSc1nc2c(c(=O)n(C)c(=O)n2C)n1C` (stereo not given), the activity change was 2.3%. On to `CCCC(=O)Nc1ncnc2c1ncn2[C@@H]1O[C@@H]2OP(=O)(O)OC[C@H]2[C@H]1OC(=O)CCC`, for which the activity change is 0%. Take `CCCCn1c(N)c(N(CC(C)C)C(=O)c2ccc(-n3c(C)ccc3C)cc2)c(=O)[nH]c1=O`: the activity change was -61.6% (active). For the compound `Cc1c(NC(=O)CSc2cccc3cccnc23)c(=O)n(-c2ccccc2)n1C`, the activity change was -96.5% (active). Then `COc1ccc(CCN=C2SCC(=O)N2Cc2ccccc2)cc1OC`, with -10.8%; and `COC(=O)c1cc2n(n1)CCCNC2=O`, with -12.8%; and `Cc1ccc(Cn2cc(CN3CC(N4CCN(C)CC4)CS3(=O)=O)nn2)cc1` (stereo not given), with 1.38%. The result for `COc1ccc(-n2cc(-c3ccccc3)c3c(=S)nc[nH]c32)cc1` reads 18.8%; that for `CC1=NN(c2cccc(Cl)c2)C(=O)C12CC(C)=C(C)CS2` (stereo not given), -78.4% (active). Turning to `COc1cccc(CN(C)C(=O)CC23CC4CC(CC(C4)C2)C3)c1OC`, the activity change is -55.8% (active). Then `CC(=O)Nc1ccc(C(=O)N(C2=NC(C)CS2)c2ccc(Cl)cc2)cc1` (stereo not given), with “inactive”; and `Cc1nc(-c2ccc(Cl)cc2)sc1C(=O)CBr`, with 0%. Then `Cc1cc(C)cc(NS(=O)(=O)c2ccc(Oc3ncc(C(F)(F)F)cc3Cl)cc2)c1`, with -75.1% (active); and `O=C(NNc1nc(N2CCCC2)nc(N2CCCC2)n1)c1ccccc1`, with -0.122%; and `Cc1oc2cc3oc(=O)ccc3cc2c1C`, with -4.45%. Take `CCC(C)CN1C(=O)CN(S(C)(=O)=O)CC1(C)C(=O)Nc1ccc2c(c1)OCCO2` (stereo not given): the activity change is -19.9%. The result for `CCN(Cc1ccncc1)C(=S)Nc1ccccc1C` reads 9.34%; that for `O=C(COC(=O)c1cc[n+]([O-])cc1)Nc1ccc(Cl)c(C(F)(F)F)c1`, 14.3%. `CCc1nc(N2CCN(C(C)=O)CC2)c2c3c(sc2n1)CCCC3`: the activity change was -1.89%.

With `C/C(=N\Nc1ncc(Cl)cc1Cl)c1ccc(S(=O)(=O)NCc2ccco2)cc1`, the activity change is -9.03%. With `COc1ccc(NC(=S)Nc2ccc(S(N)(=O)=O)cc2)c(C)c1`, the activity change was -12.2%. The result for `Cc1ccc(CC(=O)Nc2ccc(OC(F)F)c(Cl)c2)cc1C` reads 2.16%; that for `COCCCn1c(C(=O)NC2CCCCC2)cc2c(=O)n3cccc(C)c3nc21`, -7.13%. The result for `Cc1ccc(N2CCN(C(=O)c3cccs3)CC2)c(C)c1` reads -56% (active); that for `N#C/C(=C(\O)CCl)c1nnc2n1CCCCC2`, 4.27%; that for `COc1cc(CN2CCC(n3nccc3NC(=O)CCCc3ccccc3)CC2)ccc1O`, 0%. Turning to `Cc1nc(-c2ccc([N+](=O)[O-])cc2)c(-c2ccccc2)o1`, the activity change is -1.34%.

With `CC(=O)Oc1ccc(OC(C)=O)c2c1C1C=CC2CC1`, the activity change is -13.5%. Then `CC(C)(C)NCC(O)COc1cccc2[nH]c(=O)[nH]c12` (stereo not given), with 4.98%. Consider `Cc1ccc(-c2c(N)nc3ncccn23)cc1`, for which the activity change was 7.85%. The result for `CCc1nc2c(OCc3ccc(C(=O)OC)cc3)cccn2c1N(C)C(=O)C(C)C` reads -12%.

On to `O=C(NCc1cccnc1)c1cc(S(=O)(=O)N2CCOCC2)c(Cl)cc1Cl`, for which the activity change was 16.2%. The result for `COc1ccc(C(=O)Nc2sc(C)c(C)c2CN2CCOCC2)cc1` reads 14%; that for `Cc1ccc(C)c(NC2=NCC(=O)N2c2ccc3c(c2)OCCO3)c1`, 1.69%; that for `Clc1ccc(-c2cccc3nccn23)cc1`, 34.4%.

As to `CC(C)NC(=O)C1(C)CCCCCN1C(=O)c1ccc(-c2ccccc2)cc1` (stereo not given), the activity change is -2.6%. Turning to `O=C(NC(=S)NC1CCCCC1)c1ccc(Cl)cc1`, the activity change is -21%.

Regarding `CCOC(=O)C1Cn2c(nc3c(c2=O)C(C)(CC)Cc2ccccc2-3)S1` (stereo not given), the activity change was -60.4% (active). On to `O=C(Nc1ccc(F)cc1)c1ccc(S(=O)(=O)NCc2cccnc2)cc1`, for which the activity change was -4.04%. Regarding `O=[N+]([O-])c1ccc(O)c(/C=N/Nc2ccccc2[N+](=O)[O-])c1`, the activity change was -51.4% (active). Then `COc1ccc(CCCNC(=O)C2Cc3c(-c4cccc(C(N)=O)c4)ccnc3O2)cc1` (stereo not given), with 34.7%; and `CCc1cc(=O)oc2cc(OCC(=O)N3CCCc4ccccc43)ccc12`, with -60.9% (active).

As to `CNC(=O)/C(C#N)=C/c1c(F)cccc1Cl`, the activity change was -84.3% (active). In the case of `COc1ccc(-c2csc(C(O)c3cccc(Cl)c3)n2)cn1` (stereo not given), the activity change is -7.83%.

As for `c1ccc2c(CCN3CCNC[C@H]3Cc3cccc4ccccc34)cccc2c1`, the activity change was -12.9%. As to `COc1ccc(C(C(=O)NCc2ccccc2)n2c(=O)c(-c3ccccc3)nc3ccccc32)cc1` (stereo not given), the activity change was -6.01%. Consider `OCCN1CCN(c2nnc(-c3ccccc3)c3ccccc23)CC1`, for which the activity change is 23.6%.

`CC(NC(=O)c1ccc(N2CCNCC2)c([N+](=O)[O-])c1)C12CC3CC(CC(C3)C1)C2` (stereo not given): the activity change is -72.6% (active). The result for `COC(=O)N(C)C[C@@H]1OCc2cnnn2CCCC(=O)N([C@@H](C)CO)C[C@@H]1C` reads 1.38%; that for `CC(C(=O)NC1CCS(=O)(=O)C1)N1C(=O)/C(=C/c2ccc(Cl)cc2)SC1=S` (stereo not given), -3.39%.

The record behind these values is PubChem BioAssay AID743279 (National Center for Advancing Translational Sciences (NCATS), 2014).
